Calls of active or inactive are those of the source.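 Rule for the calls: active = normalized viability below 100% at a tested concentration; inactive = the rest.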

Usually viability stands for a read-out of living cells in per cent, often relative to untreated cells.

The first experiment in a line: ovarian cancer cell viability with rucaparib, profiling panel, oncology-focused library, rucaparib conditional (AID 1508598). The note with it: patient-derived ovarian cancer cells, CellTiter-Glo viability, 144 h; at 0.0195 µM; OCI-C5x cells; without rucaparib; stronger effect = lower value. (In general: Cellular ATP, detected with luciferase, serves as a proxy for viable cell number.)
Turning to `C/C(=C\c1csc(C)n1)[C@H]1C[C@@H]2O[C@]2(C)CCC[C@H](C)[C@H](O)[C@@H](C)C(=O)C(C)(C)[C@H](O)CC(=O)O1`, the viability is 27.5% (active).
On the same count and under the same terms, the figure for `C/C(=C\c1csc(C)n1)[C@H]1C[C@@H]2O[C@@H]2CCC[C@H](C)[C@H](O)[C@@H](C)C(=O)C(C)(C)[C@H](O)CC(=O)O1` is 22% (active); for `CC(C)[C@@]12O[C@@H]1[C@@H]1O[C@]13[C@]1(O[C@@H]1C[C@@H]1C4=C(CC[C@@]13C)C(=O)OC4)[C@@H]2O` it is 8.03% (active).

The same experiment, now with this note: patient-derived ovarian cancer cells, CellTiter-Glo viability, 144 h; at 0.0195 µM; OCI-P5x cells; with rucaparib 20 µM; stronger effect = lower value; 100% = cells with rucaparib alone.
On to `C/C(=C\c1csc(C)n1)[C@H]1C[C@@H]2O[C@]2(C)CCC[C@H](C)[C@H](O)[C@@H](C)C(=O)C(C)(C)[C@H](O)CC(=O)O1`, for which the viability was 47.2% (active).
Still for that read-out and setting: in the case of `C/C(=C\c1csc(C)n1)[C@H]1C[C@@H]2O[C@@H]2CCC[C@H](C)[C@H](O)[C@@H](C)C(=O)C(C)(C)[C@H](O)CC(=O)O1` it was 53.1% (active); in that of `CC(C)[C@@]12O[C@@H]1[C@@H]1O[C@]13[C@]1(O[C@@H]1C[C@@H]1C4=C(CC[C@@]13C)C(=O)OC4)[C@@H]2O`, 12.6% (active).

Source of the values: PubChem BioAssay.
